We go through 60 sequences from the supplement of paper PMC10338343.

± gives the standard deviation. Over roughly 8,200 sequences, “pre-steady-state target cleavage rate” has its median near 0.024; the highest 2% begin near 1.3. Many of the other results were omitted from the sample, so the highest values are more common in it than they were.

The test system of the test is MIWI (PIWIL1) piRISC loaded with L1MC piRNA (30 nt). As to the kind of experiment: pre-steady-state target cleavage rate (min^-1); MIWI and MILI are mouse PIWI proteins and EfPiwi is from a freshwater sponge; tags in brackets are library labels; higher = faster piRNA-guided slicing of the target. As to conditions: guide: L1MC piRNA 5'p-UAACUAAAUACUAUGCAAGCUGUAGGUCCU
In outline: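 In this Cleave-'n-Seq assay, uncleaved targets were sequenced and normalised to depth and to weakly complementary targets. They came from a transcribed, DNA-blocked target RNA library […] mixed with 1 nM active affinity-purified piRISC carrying one synthetic guide, with or without 500 nM GTSF1 partner protein, in HEPES–potassium acetate buffer at 33 °C for 0–8 or 0–960 min. After three trials were pooled and k3 was capped at 0.0001 min^-1, the pre-steady-state cleavage rate was obtained from a burst-and-steady-state fit.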

Where [1] appears, read: auxiliary factor: 500 nM mouse GTSF1.
The mark [2] stands for this setting: auxiliary factor: none (no GTSF1).
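Note: 1 nM active piRISC with 0.1 nM target library at 33 °C single turnover.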

Turning to UCCUGGUACACGUUGCAUAGUAUUUAGUAA, under setting [1], the “pre-steady-state target cleavage rate” value turned out to be 0.178 ± 0.041. Turning to UGGAGCUACAGCUUCCAUAGUAUUUAGUUA, the “pre-steady-state target cleavage rate” value runs as follows: under setting [1], 0.275 ± 0.047; under setting [2], 0.00584 ± 0.0013. Turning to UGGACCUACAGCUCGCAUAGUAUUUAGUUA, the “pre-steady-state target cleavage rate” value stood at 1.54 ± 0.096 under setting [1] and 0.0604 ± 0.0083 under setting [2]. Take UCGACCUACAGCAUGCAUUGUAUUUAGUUA: the “pre-steady-state target cleavage rate” value runs as follows: under setting [1], 0.944 ± 0.04; under setting [2], 0.0101 ± 0.0026. Take AGGACCUACAGCUUGCUUAGUAUAUAGUUA: the “pre-steady-state target cleavage rate” value under setting [1] was found to be 0.762 ± 0.071 and the “pre-steady-state target cleavage rate” value under setting [2] came to 0.0291 ± 0.0082.

On to AGGACGAUCAGCUUGCAUAGUAUUUAGUAA, for which the “pre-steady-state target cleavage rate” value was found to be 1.02 ± 0.12 under setting [1] and 0.0692 ± 0.015 under setting [2]. Consider UCCUGGUACAGCCUUGCAUAGUAUUUAGUUA, for which the “pre-steady-state target cleavage rate” value stood at 0.594 ± 0.049 under setting [1] and 0.0422 ± 0.0091 under setting [2]. On to UCCUCCUACAGCUUGUAUAGUAUUUAGUUA, for which the “pre-steady-state target cleavage rate” value reads like this: under setting [1], 1.38 ± 0.042; under setting [2], 0.0427 ± 0.008. For the sequence UCCUGGAUGAGCAAGCAUAGUAUUUAGUAA, the “pre-steady-state target cleavage rate” value under setting [1] amounted to 0.0379 ± 0.01.

As to UCCUCCUACAGCUUGCAUAGUACUUUAGUUA, the “pre-steady-state target cleavage rate” value under setting [1] is 0.588 ± 0.024 and the “pre-steady-state target cleavage rate” value under setting [2] is 0.00867 ± 0.0017. As for UCGACCUACAGGUUGCAUAGUAUUUACAAA, the “pre-steady-state target cleavage rate” value under setting [1] is 0.183 ± 0.026. Take UCCAGCUACAGCUUGCAUAGUAUUUAGUUA: the “pre-steady-state target cleavage rate” value came to 0.682 ± 0.042 under setting [1] and 0.0438 ± 0.0056 under setting [2]. As to UCCACCUACAGCAUGCAUAGUAUUUAGAUA, the “pre-steady-state target cleavage rate” value by setting is: under setting [1], 0.423 ± 0.045; under setting [2], 0.00605 ± 0.0027. Turning to UCGACCUACUGCUUGGAUAGUAUUUAGUUA, the “pre-steady-state target cleavage rate” value is, setting by setting: under setting [1], 1.67 ± 0.068; under setting [2], 0.0575 ± 0.0089. As to UCCAGCUACAGCUUGCUUAGUAUUUAGUUA, the “pre-steady-state target cleavage rate” value under setting [1] came to 0.78 ± 0.039 and the “pre-steady-state target cleavage rate” value under setting [2] worked out at 0.0235 ± 0.004. As to UCCUGCUACAACUUGCAUAGUAUUUAGUUA, the “pre-steady-state target cleavage rate” value runs as follows: under setting [1], 0.679 ± 0.044; under setting [2], 0.0522 ± 0.0072. Regarding UCGACCUACAGCAAGCAUAGUAUUUAGAAA, the “pre-steady-state target cleavage rate” value under setting [1] came out at 0.349 ± 0.041. AGGACCUACAGCUUGCAUAGUAUUUAGUGA: the “pre-steady-state target cleavage rate” value came out at 1.01 ± 0.085 under setting [1] and 0.0934 ± 0.018 under setting [2]. For UCCACCAACAGCAUGCAUAGUAUUUAGUUA, the “pre-steady-state target cleavage rate” value runs as follows: under setting [1], 0.943 ± 0.032; under setting [2], 0.0211 ± 0.0046. With UCCUGCUACACCAUGCAUAGUAUUUAGUUA, the “pre-steady-state target cleavage rate” value reads like this: under setting [1], 0.783 ± 0.035; under setting [2], 0.00793 ± 0.002. For UCGACCUACAGCUUGCUUAGUAUUUAGUAA, in that order: 1.02 ± 0.068 and 0.0176 ± 0.005. Regarding AGGAGCUACAGCUUGCUUAGUAUUUAGUUA, the “pre-steady-state target cleavage rate” value is 1.3 ± 0.061 under setting [1] and 0.0523 ± 0.011 under setting [2]. For the sequence UCCUCCUACAGCUUGGAUAGUAUUUAGUUA, the “pre-steady-state target cleavage rate” value turned out to be 1.44 ± 0.045 under setting [1] and 0.0511 ± 0.0092 under setting [2].

On to AGGUCCUACAGCUUGCAUAGUAUUAAGUUA, for which the “pre-steady-state target cleavage rate” value under setting [1] turned out to be 0.381 ± 0.034 and the “pre-steady-state target cleavage rate” value under setting [2] is 0.054 ± 0.013. Take UCCUGGAACACCUUGCUUAGUAUUUAGUUA: the “pre-steady-state target cleavage rate” value under setting [1] turned out to be 0.239 ± 0.032 and the “pre-steady-state target cleavage rate” value under setting [2] stood at 0.00546 ± 0.0019. Consider UCCUGGAUGUCGUGCAUAGUAUUUAGUUA, for which the “pre-steady-state target cleavage rate” value is, setting by setting: under setting [1], 0.031 ± 0.0083; under setting [2], 0.00348 ± 0.0032.

As to UCCUCCUACAGCUUGGUUAGUAUUUAGUAA, the “pre-steady-state target cleavage rate” value was determined as 0.523 ± 0.043 under setting [1] and 0.00502 ± 0.0015 under setting [2]. Taken in the same sequence, the figures for UCCUCCUACAGCCUGCAUAGUAUUUAGUUA were 1.18 ± 0.038 and 0.056 ± 0.0094. As for UGGAGGUACAGCUUGCAUAGUAUUUUCAAA, the “pre-steady-state target cleavage rate” value under setting [1] is 0.0674 ± 0.014 and the “pre-steady-state target cleavage rate” value under setting [2] stood at 0.00316 ± 0.0017. On to UCGACCUACUAGCUUGCAUAGUAUUUAGUUA, for which the “pre-steady-state target cleavage rate” value stood at 0.784 ± 0.042 under setting [1] and 0.0512 ± 0.01 under setting [2]. As for UCCACCUACAGCUUGCAUAGAAUUUAGAUA, the “pre-steady-state target cleavage rate” value amounted to 0.247 ± 0.037 under setting [1] and 0.00935 ± 0.0029 under setting [2]. Take UCGACCUAUAGCUUGCAUAGUAUUUAGUUA: the “pre-steady-state target cleavage rate” value by setting is: under setting [1], 1.04 ± 0.055; under setting [2], 0.0703 ± 0.014. Consider UCCUGCUACAGCUUGCAUAUUAUUUAGUUA, for which the “pre-steady-state target cleavage rate” value under setting [1] came out at 1.31 ± 0.066 and the “pre-steady-state target cleavage rate” value under setting [2] amounted to 0.0449 ± 0.0088. On to UCCUCGUACAGCUUGCAUAGUUUUUAGUUA, for which the “pre-steady-state target cleavage rate” value worked out at 0.478 ± 0.013 under setting [1] and 0.0475 ± 0.011 under setting [2]. Turning to UCCAGGUACAGCUUGCAUAGUAUUUAGUUA, the “pre-steady-state target cleavage rate” value by setting is: under setting [1], 1.09 ± 0.04; under setting [2], 0.0764 ± 0.011.

Take AGGACCUACAGCAUGGAUAGUAUUUAGUUA: the “pre-steady-state target cleavage rate” value under setting [1] was 1.57 ± 0.086 and the “pre-steady-state target cleavage rate” value under setting [2] was found to be 0.0502 ± 0.0089. Consider UCCUGGAUGUCGAUGCAUAGUAUUUGAGUUA, for which the “pre-steady-state target cleavage rate” value under setting [1] came to 0.0114 ± 0.0044. On to UCGACCUACAGCUCUGCAUAGUAUUUAGUUA, for which the “pre-steady-state target cleavage rate” value is, setting by setting: under setting [1], 1.32 ± 0.067; under setting [2], 0.0476 ± 0.0099. For the sequence UGGACCAACAGCUUGCAUACUAUUUAGUUA, the “pre-steady-state target cleavage rate” value runs as follows: under setting [1], 0.419 ± 0.017; under setting [2], 0.0377 ± 0.0075. For UCGACGUACAGCUUGCUUAGUAUUUAGUUA, the “pre-steady-state target cleavage rate” value under setting [1] stood at 1.63 ± 0.09 and the “pre-steady-state target cleavage rate” value under setting [2] turned out to be 0.0366 ± 0.0073. With UCCUGGAUCAGCAUGCAUAGUAUUUAGAUA, the “pre-steady-state target cleavage rate” value was 0.375 ± 0.034 under setting [1] and 0.00494 ± 0.0022 under setting [2]. Take UCGACCAACAGCAUGCAUAGUAUUUAGUUA: the “pre-steady-state target cleavage rate” value under setting [1] worked out at 1.33 ± 0.037 and the “pre-steady-state target cleavage rate” value under setting [2] was 0.033 ± 0.0067. For AGCACCUACACCUUGCAUAGUAUUUAGUUA, in that order: 0.739 ± 0.074 and 0.0408 ± 0.0062.

Take UCCUCCUACACCUUGCAUAGAAUUUAGUUA: the “pre-steady-state target cleavage rate” value runs as follows: under setting [1], 0.341 ± 0.082; under setting [2], 0.00682 ± 0.0023. On to UCCUGGUACAGGUUGCAUAGUAUUUACUUA, for which the “pre-steady-state target cleavage rate” value under setting [1] is 0.125 ± 0.035 and the “pre-steady-state target cleavage rate” value under setting [2] was found to be 0.00733 ± 0.003. For UCCUCCUCCAGCUUGCAUAGUAUUUAGUUA, in that order: 1.12 ± 0.027 and 0.0546 ± 0.0092.

Consider UCCUGGAUCAGGAAGCAUAGUAUUUAGUUA, for which the “pre-steady-state target cleavage rate” value under setting [1] amounted to 0.00993 ± 0.0028. For AGGACCUACAACUUGCAUAGUAUUUAGUUA, the “pre-steady-state target cleavage rate” value came out at 1.08 ± 0.031 under setting [1] and 0.0712 ± 0.011 under setting [2]. Take UGGACCUACAGCUUGCUAGUAUUUAGUUA: the “pre-steady-state target cleavage rate” value by setting is: under setting [1], 0.0515 ± 0.013; under setting [2], 0.00386 ± 0.0022. Taken in the same sequence, the figures for UGCACCUACAGCUUGCAUAGUAUUUACUUA were 0.46 ± 0.056 and 0.0724 ± 0.017. UCCUCCAUGAGCUUGCAUAGUAUUUAGUAA: the “pre-steady-state target cleavage rate” value under setting [1] is 0.471 ± 0.029 and the “pre-steady-state target cleavage rate” value under setting [2] turned out to be 0.0262 ± 0.0057. As to UCCUGGAUGAGCUUGGAUAGUAUUUACUUA, the “pre-steady-state target cleavage rate” value under setting [2] worked out at 0.00357 ± 0.0031. UGGACCAACAGCUUGCAUAGUAUUUAGUAA: the “pre-steady-state target cleavage rate” value under setting [1] was 1.17 ± 0.06 and the “pre-steady-state target cleavage rate” value under setting [2] was found to be 0.0641 ± 0.015. Taken in the same sequence, the figures for AGGACCUACAGCUUGCAUAGUAUUUAGUUUA were 1.27 ± 0.067 and 0.11 ± 0.019.

For the sequence UGGUCGUACAGCUUGCAUAGUAUUUAGUUA, the “pre-steady-state target cleavage rate” value under setting [1] came to 1.33 ± 0.056 and the “pre-steady-state target cleavage rate” value under setting [2] is 0.073 ± 0.0095. For UCCUGCUACAGCUUGCAUUGAAUUUAGUUA, in that order: 0.168 ± 0.012 and 0.00991 ± 0.0044. Regarding UGGACCAACAGCUUGCAUAGUAUUUAGUUA, the “pre-steady-state target cleavage rate” value under setting [1] is 1.35 ± 0.047 and the “pre-steady-state target cleavage rate” value under setting [2] turned out to be 0.0769 ± 0.013. With UCGACCUACAGCUUCAUAGUAUUUAGUUA, the “pre-steady-state target cleavage rate” value came out at 1.14 ± 0.042 under setting [1] and 0.0128 ± 0.0025 under setting [2]. Taken in the same sequence, the figures for AGGACCCACAGCUUGCAUAGUAUUUAGUUA were 1.47 ± 0.093 and 0.0682 ± 0.0093.

As for UCCUGGAUCAGCUUGCAUAGUAUUAAGAUA, the “pre-steady-state target cleavage rate” value under setting [1] worked out at 0.265 ± 0.05 and the “pre-steady-state target cleavage rate” value under setting [2] is 0.00645 ± 0.0033.
